Paper PMC7862700, “An all-to-all approach to the identification of sequence-specific readers for epigenetic DNA modifications on cytosine”

Key:
Experiment in all cases: DAPPL (digital affinity profiling via proximity ligation, sequencing); 10 mM Tris-HCl pH 7.5, 50 mM NaCl, 1 mM DTT, 4% glycerol, room temperature, 30 min; GST-TFs on glutathione beads, 16-mer random dsDNA library, 0.1% formaldehyde crosslink after washing; high values mean tight binding
Conditions in all cases: protein: recombinant; tags: N-terminal GST; dsDNA, one strand shown
FLI1 = biological target: T1, FLI1 (Homo sapiens, UniProt Q01543 1-452)
T1 sequence: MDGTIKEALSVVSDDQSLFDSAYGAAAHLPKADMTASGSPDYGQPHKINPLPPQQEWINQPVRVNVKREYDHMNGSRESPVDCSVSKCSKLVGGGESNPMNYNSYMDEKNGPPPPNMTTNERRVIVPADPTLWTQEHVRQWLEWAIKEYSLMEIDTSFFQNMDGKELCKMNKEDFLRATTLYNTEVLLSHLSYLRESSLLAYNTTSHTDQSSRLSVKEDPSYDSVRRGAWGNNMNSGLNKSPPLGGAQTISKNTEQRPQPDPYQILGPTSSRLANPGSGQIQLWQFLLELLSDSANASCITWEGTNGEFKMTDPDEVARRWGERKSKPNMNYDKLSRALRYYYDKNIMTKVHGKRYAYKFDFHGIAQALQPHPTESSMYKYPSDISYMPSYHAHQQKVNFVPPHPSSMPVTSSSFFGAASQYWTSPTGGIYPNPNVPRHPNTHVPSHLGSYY
Method in brief: (§1)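 Human transcription factors carrying a GST fusion were produced in yeast, bound to glutathione beads, tagged with DNA barcodes and pooled together with a tag-only sample. Each pool was held with 200 nmole of a random double-stranded 16-mer DNA library in Tris/NaCl/DTT/glycerol buffer for 30 min at room temperature, then washed, crosslinked in 0.1% formaldehyde, proximity-ligated with BsaI/T4 ligase (1 h, 37 °C), PCR-amplified and sequenced on an Illumina NextSeq500. Binding signal is the read frequency of each hexamer for a given factor divided by its frequency in the tag-only sample.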

GABPA = biological target: T2, GABPA (Homo sapiens, UniProt Q06546 1-454)
T2 sequence: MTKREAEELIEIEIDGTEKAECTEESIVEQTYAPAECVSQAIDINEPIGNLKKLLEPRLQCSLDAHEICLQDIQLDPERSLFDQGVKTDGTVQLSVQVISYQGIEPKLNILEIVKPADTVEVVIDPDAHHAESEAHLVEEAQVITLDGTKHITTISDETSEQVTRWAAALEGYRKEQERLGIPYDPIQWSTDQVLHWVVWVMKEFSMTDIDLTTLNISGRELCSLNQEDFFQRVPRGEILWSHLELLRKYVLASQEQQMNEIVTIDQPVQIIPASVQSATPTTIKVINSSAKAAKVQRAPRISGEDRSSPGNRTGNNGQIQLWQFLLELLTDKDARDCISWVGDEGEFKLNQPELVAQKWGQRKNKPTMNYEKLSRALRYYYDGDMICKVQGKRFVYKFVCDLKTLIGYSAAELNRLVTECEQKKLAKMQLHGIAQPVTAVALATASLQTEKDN
Method in brief: as §1

ERG = biological target: T3, ERG (Homo sapiens, UniProt P11308 1-479)
T3 sequence: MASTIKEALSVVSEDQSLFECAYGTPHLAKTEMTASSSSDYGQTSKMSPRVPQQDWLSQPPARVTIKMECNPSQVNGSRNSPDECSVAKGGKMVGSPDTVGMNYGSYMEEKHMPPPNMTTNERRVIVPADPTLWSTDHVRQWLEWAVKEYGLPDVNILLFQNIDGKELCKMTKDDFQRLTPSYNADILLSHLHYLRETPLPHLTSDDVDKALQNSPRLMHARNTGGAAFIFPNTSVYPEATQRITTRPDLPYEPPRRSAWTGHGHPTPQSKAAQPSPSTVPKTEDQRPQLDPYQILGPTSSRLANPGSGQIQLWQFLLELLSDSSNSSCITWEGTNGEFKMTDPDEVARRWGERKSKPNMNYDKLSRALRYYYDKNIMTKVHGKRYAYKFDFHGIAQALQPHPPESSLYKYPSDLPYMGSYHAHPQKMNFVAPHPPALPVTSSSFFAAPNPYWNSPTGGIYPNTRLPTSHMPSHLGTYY
Method in brief: as §1

ELF1 = ELF1 (Homo sapiens, UniProt P32519 1-619)
ELF1, sequence (P32519 whole entry): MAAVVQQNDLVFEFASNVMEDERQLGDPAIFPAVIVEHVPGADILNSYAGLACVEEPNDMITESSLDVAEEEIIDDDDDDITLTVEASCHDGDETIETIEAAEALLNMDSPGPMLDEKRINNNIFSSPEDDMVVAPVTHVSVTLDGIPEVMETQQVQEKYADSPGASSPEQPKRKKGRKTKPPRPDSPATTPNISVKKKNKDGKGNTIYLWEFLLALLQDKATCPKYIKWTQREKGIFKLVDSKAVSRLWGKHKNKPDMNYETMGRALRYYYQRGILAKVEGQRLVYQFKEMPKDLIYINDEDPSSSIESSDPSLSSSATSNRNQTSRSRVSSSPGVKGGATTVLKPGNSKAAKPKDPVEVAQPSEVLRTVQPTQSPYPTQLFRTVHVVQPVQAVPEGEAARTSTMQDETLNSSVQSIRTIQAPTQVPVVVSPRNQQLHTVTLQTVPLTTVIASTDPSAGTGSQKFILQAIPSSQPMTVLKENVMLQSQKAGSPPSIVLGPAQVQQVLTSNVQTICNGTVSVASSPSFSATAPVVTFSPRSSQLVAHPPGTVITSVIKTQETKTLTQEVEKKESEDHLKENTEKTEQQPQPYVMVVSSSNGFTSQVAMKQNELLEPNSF
Method in brief: as §1

EHF = biological target: T4, EHF (Homo sapiens, UniProt Q9NZC4 1-300)
T4 sequence: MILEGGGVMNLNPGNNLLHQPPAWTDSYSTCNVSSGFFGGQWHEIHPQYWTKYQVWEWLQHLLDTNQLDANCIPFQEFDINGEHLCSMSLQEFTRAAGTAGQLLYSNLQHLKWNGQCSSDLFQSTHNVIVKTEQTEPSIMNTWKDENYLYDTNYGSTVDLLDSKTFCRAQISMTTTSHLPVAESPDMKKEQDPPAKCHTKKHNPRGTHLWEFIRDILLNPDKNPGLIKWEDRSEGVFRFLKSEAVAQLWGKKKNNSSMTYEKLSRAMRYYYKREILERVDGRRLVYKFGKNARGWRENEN
Method in brief: as §1

SPI1 = SPI1 (Homo sapiens, UniProt P17947 1-270)
Method in brief: as §1

SPIB = SPIB (Homo sapiens, UniProt Q01892 1-262)
SPIB, sequence (Q01892 whole entry): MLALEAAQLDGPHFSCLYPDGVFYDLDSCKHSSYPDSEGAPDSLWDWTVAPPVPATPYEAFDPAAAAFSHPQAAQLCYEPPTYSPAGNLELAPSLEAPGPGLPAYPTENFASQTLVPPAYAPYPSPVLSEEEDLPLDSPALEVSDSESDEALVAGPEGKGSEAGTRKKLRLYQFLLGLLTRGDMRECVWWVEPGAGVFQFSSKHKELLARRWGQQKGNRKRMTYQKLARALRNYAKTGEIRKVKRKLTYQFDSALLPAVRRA
Method in brief: as §1

ELK3 = biological target: T5, ELK3 (Homo sapiens, UniProt P41970 1-407)
T5 sequence: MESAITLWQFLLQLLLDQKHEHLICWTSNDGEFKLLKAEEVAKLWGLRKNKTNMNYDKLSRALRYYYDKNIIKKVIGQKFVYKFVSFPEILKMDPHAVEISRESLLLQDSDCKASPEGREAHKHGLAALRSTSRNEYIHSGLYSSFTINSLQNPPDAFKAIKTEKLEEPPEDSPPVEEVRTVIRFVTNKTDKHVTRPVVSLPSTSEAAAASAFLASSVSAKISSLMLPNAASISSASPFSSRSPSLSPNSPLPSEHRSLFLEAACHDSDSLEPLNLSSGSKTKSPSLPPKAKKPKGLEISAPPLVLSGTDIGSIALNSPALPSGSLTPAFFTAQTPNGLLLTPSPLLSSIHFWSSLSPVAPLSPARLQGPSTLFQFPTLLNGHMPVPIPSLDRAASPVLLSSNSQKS
Method in brief: as §1

FEV = biological target: T6, FEV (Homo sapiens, UniProt Q99581 1-238)
T6 sequence: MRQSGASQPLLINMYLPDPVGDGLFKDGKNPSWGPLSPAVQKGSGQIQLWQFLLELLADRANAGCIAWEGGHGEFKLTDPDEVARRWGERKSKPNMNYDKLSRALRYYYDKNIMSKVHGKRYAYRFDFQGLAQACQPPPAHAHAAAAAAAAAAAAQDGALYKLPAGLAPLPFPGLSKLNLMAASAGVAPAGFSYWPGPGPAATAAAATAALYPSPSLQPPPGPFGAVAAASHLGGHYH
Method in brief: as §1

ETV5 = ETV5 (Homo sapiens, UniProt P41161 1-510)
ETV5, sequence (P41161 whole entry): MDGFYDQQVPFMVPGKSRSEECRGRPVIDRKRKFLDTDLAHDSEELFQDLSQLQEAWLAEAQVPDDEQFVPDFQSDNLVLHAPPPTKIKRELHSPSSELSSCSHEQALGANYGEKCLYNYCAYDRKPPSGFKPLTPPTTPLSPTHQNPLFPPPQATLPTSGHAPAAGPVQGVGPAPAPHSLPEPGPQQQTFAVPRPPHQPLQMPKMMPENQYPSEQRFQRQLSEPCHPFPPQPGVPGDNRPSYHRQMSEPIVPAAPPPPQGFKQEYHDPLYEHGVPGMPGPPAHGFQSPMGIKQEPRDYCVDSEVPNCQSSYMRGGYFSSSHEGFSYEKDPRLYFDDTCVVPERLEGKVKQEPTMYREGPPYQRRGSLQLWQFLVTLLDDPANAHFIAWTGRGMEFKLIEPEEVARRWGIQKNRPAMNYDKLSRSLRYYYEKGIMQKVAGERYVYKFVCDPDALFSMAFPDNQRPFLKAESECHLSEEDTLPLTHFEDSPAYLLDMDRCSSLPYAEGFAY
Method in brief: as §1

SPIC = biological target: T7, SPIC (Homo sapiens, UniProt Q8N5J4 1-248)
T7 sequence: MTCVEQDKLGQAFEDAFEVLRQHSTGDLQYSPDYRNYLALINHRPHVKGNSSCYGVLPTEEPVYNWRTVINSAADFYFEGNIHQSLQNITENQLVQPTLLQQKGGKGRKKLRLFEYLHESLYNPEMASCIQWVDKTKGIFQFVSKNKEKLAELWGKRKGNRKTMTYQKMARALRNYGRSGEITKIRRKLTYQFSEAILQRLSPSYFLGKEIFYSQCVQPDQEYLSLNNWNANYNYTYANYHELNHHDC
Method in brief: as §1

ELF4 = ELF4 (Homo sapiens, UniProt Q99607 1-663)
ELF4, sequence (Q99607 whole entry): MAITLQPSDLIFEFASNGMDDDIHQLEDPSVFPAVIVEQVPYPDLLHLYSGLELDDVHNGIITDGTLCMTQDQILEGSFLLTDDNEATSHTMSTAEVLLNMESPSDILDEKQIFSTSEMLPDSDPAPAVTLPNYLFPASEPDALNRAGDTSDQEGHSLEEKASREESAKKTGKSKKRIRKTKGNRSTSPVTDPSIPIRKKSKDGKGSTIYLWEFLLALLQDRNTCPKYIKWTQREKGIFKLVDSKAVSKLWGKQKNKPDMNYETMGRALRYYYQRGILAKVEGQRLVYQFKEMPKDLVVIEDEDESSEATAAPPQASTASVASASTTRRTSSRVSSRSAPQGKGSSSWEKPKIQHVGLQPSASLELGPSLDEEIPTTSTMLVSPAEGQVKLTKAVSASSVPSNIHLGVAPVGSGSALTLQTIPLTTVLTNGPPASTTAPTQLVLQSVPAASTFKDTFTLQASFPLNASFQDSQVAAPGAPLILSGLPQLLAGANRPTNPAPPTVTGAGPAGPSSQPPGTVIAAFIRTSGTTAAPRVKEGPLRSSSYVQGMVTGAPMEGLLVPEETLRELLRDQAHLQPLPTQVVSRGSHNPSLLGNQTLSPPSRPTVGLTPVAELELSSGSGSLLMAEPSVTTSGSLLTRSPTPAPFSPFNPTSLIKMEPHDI
Method in brief: as §1

ETV1 = ETV1 (Homo sapiens, UniProt P50549 1-477)
ETV1, sequence (P50549 whole entry): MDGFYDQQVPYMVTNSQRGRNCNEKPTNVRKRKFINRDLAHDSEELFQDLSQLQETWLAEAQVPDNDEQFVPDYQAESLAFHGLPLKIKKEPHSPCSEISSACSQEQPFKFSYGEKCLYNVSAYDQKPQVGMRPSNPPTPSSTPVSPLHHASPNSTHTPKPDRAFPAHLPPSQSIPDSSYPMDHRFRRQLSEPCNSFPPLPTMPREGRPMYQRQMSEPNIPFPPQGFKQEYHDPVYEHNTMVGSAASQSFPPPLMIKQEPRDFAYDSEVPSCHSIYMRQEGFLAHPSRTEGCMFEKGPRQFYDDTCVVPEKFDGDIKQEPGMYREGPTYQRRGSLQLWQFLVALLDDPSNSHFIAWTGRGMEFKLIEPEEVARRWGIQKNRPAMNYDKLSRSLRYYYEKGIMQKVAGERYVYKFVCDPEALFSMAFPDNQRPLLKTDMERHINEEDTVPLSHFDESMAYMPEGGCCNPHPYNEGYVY
Method in brief: as §1

ERF = biological target: T8, ERF (Homo sapiens, UniProt P50548 1-548)
T8 sequence: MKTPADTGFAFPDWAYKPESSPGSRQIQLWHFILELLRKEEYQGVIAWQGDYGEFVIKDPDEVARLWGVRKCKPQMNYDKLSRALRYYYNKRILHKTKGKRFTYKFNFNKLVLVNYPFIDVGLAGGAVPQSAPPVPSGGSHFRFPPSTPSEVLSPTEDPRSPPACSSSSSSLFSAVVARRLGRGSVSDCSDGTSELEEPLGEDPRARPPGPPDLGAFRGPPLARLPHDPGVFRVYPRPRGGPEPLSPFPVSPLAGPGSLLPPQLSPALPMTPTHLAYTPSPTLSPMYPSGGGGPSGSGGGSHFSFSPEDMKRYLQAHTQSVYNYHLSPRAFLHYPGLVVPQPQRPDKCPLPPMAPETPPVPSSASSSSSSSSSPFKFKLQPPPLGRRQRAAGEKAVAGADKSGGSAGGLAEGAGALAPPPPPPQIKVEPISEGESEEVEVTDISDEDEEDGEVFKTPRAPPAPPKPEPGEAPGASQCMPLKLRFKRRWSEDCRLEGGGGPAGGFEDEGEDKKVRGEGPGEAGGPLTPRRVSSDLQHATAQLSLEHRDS
Method in brief: as §1

ETV3L = biological target: T9, ETV3L (Homo sapiens, UniProt Q6ZN32 1-361)
T9 sequence: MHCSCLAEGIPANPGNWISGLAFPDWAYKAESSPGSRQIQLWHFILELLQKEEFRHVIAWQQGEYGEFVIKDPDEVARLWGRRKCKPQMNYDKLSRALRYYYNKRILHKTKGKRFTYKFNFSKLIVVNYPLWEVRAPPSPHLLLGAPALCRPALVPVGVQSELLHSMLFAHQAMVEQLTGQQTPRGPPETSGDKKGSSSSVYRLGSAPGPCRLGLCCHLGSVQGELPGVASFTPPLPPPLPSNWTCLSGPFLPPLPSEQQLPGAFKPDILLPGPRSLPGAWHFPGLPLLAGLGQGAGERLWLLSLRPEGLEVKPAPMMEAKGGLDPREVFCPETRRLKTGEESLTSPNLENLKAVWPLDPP
Method in brief: as §1

ETS2 = biological target: T10, ETS2 (Homo sapiens, UniProt P15036 1-469)
T10 sequence: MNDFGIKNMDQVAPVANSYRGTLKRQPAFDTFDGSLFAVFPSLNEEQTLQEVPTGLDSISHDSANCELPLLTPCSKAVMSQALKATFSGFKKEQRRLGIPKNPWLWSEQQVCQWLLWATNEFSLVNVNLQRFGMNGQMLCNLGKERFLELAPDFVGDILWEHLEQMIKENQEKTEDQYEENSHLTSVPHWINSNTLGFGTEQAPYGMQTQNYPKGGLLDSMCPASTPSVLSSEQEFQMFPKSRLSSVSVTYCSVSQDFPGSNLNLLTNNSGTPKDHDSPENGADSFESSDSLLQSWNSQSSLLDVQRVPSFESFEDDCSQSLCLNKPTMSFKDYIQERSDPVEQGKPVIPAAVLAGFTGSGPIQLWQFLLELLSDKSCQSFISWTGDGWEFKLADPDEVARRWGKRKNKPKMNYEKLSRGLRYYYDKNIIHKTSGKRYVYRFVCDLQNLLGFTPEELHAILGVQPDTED
Method in brief: as §1

ETV3 = biological target: T11, ETV3 (Homo sapiens, UniProt P41162-2 1-143)
T11 sequence: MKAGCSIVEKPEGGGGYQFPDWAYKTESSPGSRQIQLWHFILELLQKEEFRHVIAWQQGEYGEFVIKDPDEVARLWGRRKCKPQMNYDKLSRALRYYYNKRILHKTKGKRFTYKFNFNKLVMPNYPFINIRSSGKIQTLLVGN
Method in brief: as §1

ETV6 = ETV6 (Homo sapiens, UniProt P41212 1-452)
ETV6, sequence (P41212 whole entry): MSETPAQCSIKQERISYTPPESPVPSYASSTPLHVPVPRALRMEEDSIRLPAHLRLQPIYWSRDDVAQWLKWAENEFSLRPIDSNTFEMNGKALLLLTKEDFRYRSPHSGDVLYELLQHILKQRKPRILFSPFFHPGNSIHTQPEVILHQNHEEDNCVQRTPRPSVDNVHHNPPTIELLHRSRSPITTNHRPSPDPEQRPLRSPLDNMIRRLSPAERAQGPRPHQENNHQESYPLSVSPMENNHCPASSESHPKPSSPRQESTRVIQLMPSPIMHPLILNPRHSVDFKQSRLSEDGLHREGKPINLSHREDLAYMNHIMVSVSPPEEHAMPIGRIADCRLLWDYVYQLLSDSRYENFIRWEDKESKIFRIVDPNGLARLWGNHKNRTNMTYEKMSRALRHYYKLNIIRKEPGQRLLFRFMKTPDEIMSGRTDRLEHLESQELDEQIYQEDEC
Method in brief: as §1

SPDEF = biological target: T12, SPDEF (Homo sapiens, UniProt O95238 1-335)
T12 sequence: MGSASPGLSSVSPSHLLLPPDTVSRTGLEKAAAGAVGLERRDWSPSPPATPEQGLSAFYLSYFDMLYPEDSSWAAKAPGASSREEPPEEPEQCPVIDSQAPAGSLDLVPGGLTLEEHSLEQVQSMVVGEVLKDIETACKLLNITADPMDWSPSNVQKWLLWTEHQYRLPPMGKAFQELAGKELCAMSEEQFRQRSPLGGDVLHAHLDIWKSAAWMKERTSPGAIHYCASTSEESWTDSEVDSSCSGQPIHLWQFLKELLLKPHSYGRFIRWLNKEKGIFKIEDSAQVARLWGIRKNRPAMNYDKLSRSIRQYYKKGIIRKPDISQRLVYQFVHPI
Method in brief: as §1

Row | Sequence | binding signal (FLI1) | binding signal (GABPA) | binding signal (ERG) | binding signal (ELF1) | binding signal (EHF) | binding signal (SPI1) | binding signal (SPIB) | binding signal (ELK3) | binding signal (FEV) | binding signal (ETV5) | binding signal (SPIC) | binding signal (ELF4) | binding signal (ETV1) | binding signal (ERF) | binding signal (ETV3L) | binding signal (ETS2) | binding signal (ETV3) | binding signal (ETV6) | binding signal (SPDEF)
1 | GCTTGT | 1.22 fold enrichment (6-mer frequency, TF over GST control) | 1.08 fold enrichment (6-mer frequency, TF over GST control) | 1.05 fold enrichment (6-mer frequency, TF over GST control) | 1.11 fold enrichment (6-mer frequency, TF over GST control) | 1.13 fold enrichment (6-mer frequency, TF over GST control) | 1.15 fold enrichment (6-mer frequency, TF over GST control) | 1.13 fold enrichment (6-mer frequency, TF over GST control) | 1.12 fold enrichment (6-mer frequency, TF over GST control) | 1.02 fold enrichment (6-mer frequency, TF over GST control) | 1.2 fold enrichment (6-mer frequency, TF over GST control) | 1.26 fold enrichment (6-mer frequency, TF over GST control) | 1.07 fold enrichment (6-mer frequency, TF over GST control) | 1.13 fold enrichment (6-mer frequency, TF over GST control) | 1.18 fold enrichment (6-mer frequency, TF over GST control) | 1.02 fold enrichment (6-mer frequency, TF over GST control) | 1.07 fold enrichment (6-mer frequency, TF over GST control) | 1.11 fold enrichment (6-mer frequency, TF over GST control) | 1.02 fold enrichment (6-mer frequency, TF over GST control) | –
2 | GTTATA | 1.12 fold enrichment (6-mer frequency, TF over GST control) | – | – | 1.03 fold enrichment (6-mer frequency, TF over GST control) | – | 1.01 fold enrichment (6-mer frequency, TF over GST control) | 1.03 fold enrichment (6-mer frequency, TF over GST control) | 1.06 fold enrichment (6-mer frequency, TF over GST control) | – | 1.04 fold enrichment (6-mer frequency, TF over GST control) | 1.15 fold enrichment (6-mer frequency, TF over GST control) | – | – | 1.03 fold enrichment (6-mer frequency, TF over GST control) | 1.06 fold enrichment (6-mer frequency, TF over GST control) | 1.06 fold enrichment (6-mer frequency, TF over GST control) | – | 1 fold enrichment (6-mer frequency, TF over GST control) | 1.03 fold enrichment (6-mer frequency, TF over GST control)
